Assay outcomes: PubChem BioAssay, National Center for Advancing Translational Sciences (NCATS)
Rows were chosen to be rich in hits. Some 5.9% of all compounds tested hit in one or more screens of this group.
Coupling enz: inhibits coupling enzyme system, counter-screen for aldolase hits | coupling enzyme system counterscreen, AmpLite Red fluorescence | hit rate 0.67% among 290,000 | activity change, negative = inhibition, % at 58.2 µM, hits read low; in the data active means activity change below about -30%
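Counterscreen lacking aldolase: glyceraldehyde-3-phosphate coupling-enzyme reagent preincubated 10 min at RT with compound (at 57.5 uM final), then substrate/coupling system with AmpLite Red added; fluorescence read at 525/598 nm after 20 min RT.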
Gal4-VP16 FLuc: Gal4-VP16 reporter inhibition counter-screen | hit rate 3.5% among 310,000 | Drosophila S2 Gal4-VP16 UAS-luciferase, luminescence, 20 h | Potency, µM (series often up to 53.6 µM), for the others: at the highest dose activity, negative = inhibition, hits mostly inhibitors;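 further: Gal4-VP16 expression switched on by copper sulfate through the metallothionein promoter; potency means the concentration at half of the fitted maximal effect; nearly all actives have a fitted effect of over 50% in size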
RORg inh: ROR gamma (mouse) transcription inhibition | Drosophila S2 Gal4-RORgamma UAS-luciferase reporter, 20 h | Potency, µM (top dose mostly 53.6 µM), without a hit: top-dose activity change, negative = inhibition, usual class: inhibitors | hit rate 5.4% among 310,000; further: potency means the concentration at half of the fitted maximal effect; nearly all actives have a fitted effect of over 60% in size
Target sequence (P51450 whole entry, looked up, the tested form may be a part): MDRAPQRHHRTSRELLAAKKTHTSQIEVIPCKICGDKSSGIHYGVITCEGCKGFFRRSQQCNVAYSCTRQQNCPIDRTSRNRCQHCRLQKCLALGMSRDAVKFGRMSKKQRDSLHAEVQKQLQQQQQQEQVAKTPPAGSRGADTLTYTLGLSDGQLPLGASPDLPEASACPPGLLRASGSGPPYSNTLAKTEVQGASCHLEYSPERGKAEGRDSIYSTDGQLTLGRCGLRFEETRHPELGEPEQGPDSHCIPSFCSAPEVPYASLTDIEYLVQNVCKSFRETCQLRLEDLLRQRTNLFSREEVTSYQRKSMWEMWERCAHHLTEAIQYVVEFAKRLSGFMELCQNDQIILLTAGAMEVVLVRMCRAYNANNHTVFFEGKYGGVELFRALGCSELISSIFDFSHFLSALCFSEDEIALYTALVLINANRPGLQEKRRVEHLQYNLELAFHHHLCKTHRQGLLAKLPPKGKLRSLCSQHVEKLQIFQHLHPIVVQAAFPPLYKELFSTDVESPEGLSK
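Read-out: Photinus luciferase luminescence; inhibitors lower reporter signal. Insect Schneider cells with Gal4-ROR gamma fusion under metallothionein promoter, UAS reporter; 700 uM final copper sulfate induction, 20 hr, ambient temperature.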
GALK inh: inhibitors of human galactokinase | P51570 | Purified GALK, Kinase-Glo residual ATP luminescence | hit rate 0.007% among 270,000 | AID 1868 | Potency, µM (doses to about 57.5 µM), for inactives: top-dose activity change, negative = inhibition, most hits filed as inhibitors; further: potency means the concentration at half of the fitted maximal effect
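5 nM enzyme, 35 uM ATP, 100 uM galactose, 20 mM HEPES pH8.0, 5 mM MgCl2; 1 h RT; residual ATP by Kinase-Glo Plus luminescence, qHTS format.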
rTrxR1 inhibitor: blocks rat thioredoxin reductase 1; O89049; recombinant rTrxR1, NADPH fluorescence consumption, selenite substrate; Potency, µM (doses to about 114 µM), inactives show at the top dose activity change, negative = inhibition, actives largely listed as inhibitors; hit rate 1% among 390,000; further: potency means the concentration at half of the fitted maximal effect; nearly all actives have a fitted effect of over 65% in size
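Rat TrxR1 (90 nM in the dispensed reagent) was pre-reduced with 400 uM NADPH for 5 min at room temperature, then incubated with compound for 15 min. After 400 uM selenite was added, NADPH fluorescence (Ex 340/Em 450 nm) was followed for 8 min.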
TrxR1 substrate: substrates of rat thioredoxin reductase 1; hit rate 0.01% among 390,000; purified TrxR1 substrate turnover, NADPH consumption readout; Potency, µM (series often up to 114 µM), without a hit: top-dose activity change, negative = substrate turnover; O89049; further: potency means the concentration at half of the fitted maximal effect; nearly all actives have a fitted effect of over 50% in size
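Rat TrxR1, dispensed at 90 nM, was prereduced with 400 uM NADPH (final) for 5 min at ~22 deg C, then incubated with compound 15 min before 400 uM selenite. A first-read NADPH fluorescence drop versus no-compound background flagged substrates.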
An asterisk follows results filed as active; ? = inconclusive; · = no result given; [ ] = dose if it differs, or a comment. Unless noted, the call rests on the fitted dose curve; in most records, active means well fitted curve in the direction sought with a large enough effect; inconclusive means small, poorly fitted or top-dose-only effect, or another doubt; inactive means no such curve, though single readings can be large; an effect the other way counts as inactive or inconclusive. On the % scale 0 is the no-effect control and ±100 the full control effect.

SMILES | Coupling enz | Gal4-VP16 FLuc | RORg inh | GALK inh | rTrxR1 inhibitor | TrxR1 substrate
COc1ccc(Cl)cc1NC(=O)CN(C)C(=O)CCC(=O)c1cc(C)sc1C | · | · | · | · | -12%[57.1 µM] | -4%[57.1 µM]
CCOC(=O)[C@@H]1[C@H]2COc3cc(OC)ccc3[C@@H]2N2C(=O)N(c3ccc(Cl)cc3)C(=O)[C@@]12C | -1 | ? | 8.9µM* | · | -9% | -9%
Cc1c(Cl)c(-c2n[nH]c(=S)n2-c2ccc(F)cc2)nn1C | 1 | -4% | 13µM* | 1% | -20% | 2%
CCOC(=O)[C@@H]1[C@H]2COc3ccccc3[C@@H]2N2C(=O)N(c3ccc(F)cc3)C(=O)[C@@]12C | 1 | -7% | 13µM* | · | -8%[57.1 µM] | 5%
COc1ccc(CNC(=O)C2CCN(c3nc4ccccc4[nH]3)CC2)c(OC)c1 | · | · | · | · | 13%[57.1 µM] | 2%[57.1 µM]
Cc1ccc(C(=O)c2c(C)oc3c2C(=O)C(=O)c2ccccc2-3)cc1 | -79* | 3.5µM* | 5µM* | 0% | 22%[57.1 µM] | ?
O=C1CN(C(=O)COC(=O)CCS(=O)(=O)c2ccccc2)c2ccccc2N1 | · | · | · | · | -8% | -11%
O=C(NNC(=S)Nc1ccc(F)cc1)c1ccccc1OC(F)F | 1 | 1% | 2.8µM* | -4% | -1% | 40%
Cc1cccc(NC(=S)NC(=O)/C=C/c2ccco2)n1 | -1 | ? | 10µM* | 0% | -16%[57.1 µM] | -1%[57.1 µM]
O=C(N[C@@H](Cc1c[nH]c2ccccc12)C(=O)NC1CC1)c1ccccc1Cl | 0 | 17% | 32% | -1% | -13% | -11%
COc1ccccc1-c1ccc2ncnc(NCc3ccccc3)c2c1 | 0 | ? | ? | · | · | ·
COc1ccccc1-c1ccc(SCc2ccccc2F)nn1 | -1 | 2% | ? | 9% | 7%[57.1 µM] | -7%
COc1ccc2nc(C)cc(SCC(=O)N/N=C/c3cccc4ccccc34)c2c1 | 1 | -25% | 11µM* | 1% | 23% | 14%
Cc1cc(-c2ccccc2)nc(N/N=C/c2ccc(N(C)C)cc2)n1 | · | · | · | · | 8% | -17%
NC(=S)NN=C1CCCCCCCCCC1 | · | · | · | · | ? | -17%
COC(=O)[C@@]12CCCN1[C@H](c1ccc(-c3ccc(Cl)c(Cl)c3)cc1)[C@H]1C(=O)N(C)C(=O)[C@H]12 | · | · | · | · | 10% | 4%
COc1cccc2cc(/C(C)=N/Nc3nc(-c4cc(C)ccc4C)cs3)c(=O)oc12 | 2 | -6% | 0.79µM* | -2% | ? | -4%
Cc1cccnc1NC(=S)Nc1ccc(Br)cc1Cl | 3 | 7.1µM* | 2.5µM* | 1% | ? | 3%[57.1 µM]
O=c1c2ccc(Cl)cc2[nH]c(=S)n1Cc1cccnc1 | 3 | ? | 5µM* | -3% | 3% | -4%
Cc1ccc2nc(C)cc(C(=O)OCC(=O)c3ccc(Cl)c([N+](=O)[O-])c3)c2c1 | 1 | -11% | 21% | -1% | ? | 0%[57.1 µM]
CC(C)CCNC(=O)CCS(=O)(=O)c1cccc2nonc12 | 1 | -6% | -14% | -2% | 56µM* | -3%
Cc1cc2c(NC(=O)CC(C)(C)CC(=O)O)cccc2nn1 | -36* | 7% | 9% | -2% | 11% | -9%
CCCCCCCNC(=O)C1(CC2CC(c3cccc(Br)c3)=NO2)CCN(C(=O)C2CCCC2)CC1 (stereo unspecified) | · | · | · | · | 32% | 6%
CCC(CC(C)(C)O)C(=O)NNC(=S)Nc1ccccc1 (stereo unspecified) | 0 | -16% | -33% | -2% | 1%[57.1 µM] | 3%[57.1 µM]
CCOC(=O)N1CCC(NC(=O)CSCc2nc(-c3ccc(OC)cc3)oc2C)CC1 | 0 | -6% | -42% | -1% | 15% | 10%
SMILES | Coupling enz | Gal4-VP16 FLuc | RORg inh | GALK inh | rTrxR1 inhibitor | TrxR1 substrate
CCCCn1c(=N)n(CC(=O)C(C)(C)C)c2ccccc21 | 0 | ? | 5µM* | 0% | 13% | -5%
COc1ccc(-c2nc3ccccc3nc2-c2ccc(OC)c(OC)c2)cc1OC | 0 | -5% | ? | -5% | 15% | 7%
Nc1n[nH]c(=S)n1-c1ccc(Cl)cc1 | 1 | -19% | -9% | -9% | -15% | 9%
O=C(CN1C(=O)c2ccccc2S1(=O)=O)Nc1ccccc1 | 0 | -9% | -18% | 5% | 12% | 6%
Cc1cc(C(=O)NC(=S)Nc2ccccc2N2CCCC2)ccc1[N+](=O)[O-] | 0 | 3.2µM* | 2.5µM* | -3% | 11% | 7%
CC(=O)Nc1ccccc1C(=O)C(=O)Nc1ccc(C)c(C)c1 | 1 | 19% | ? | 2% | 15%[57.1 µM] | 6%[57.1 µM]
O=C(COc1ccc(Br)cc1Cl)NC(=S)Nc1ccccn1 | 2 | ? | ? | -3% | 27% | 1%
CCCCN(CCCC)S(=O)(=O)c1ccc(C(=O)Nc2nnc(COC)o2)cc1 | 15 | 1µM* | 0.45µM* | -4% | 36%[57.1 µM] | -4%
CC1=NN(c2ccccc2)C(=O)C1N=Nc1cccc(O)c1 (stereo unspecified) | -4 | ? | ? | -2% | 13% | 1%
Cc1ccc(C)c(-c2cc(C(=O)NNC(=S)NCC(C)C)c3ccccc3n2)c1 | 0 | ? | 1.1µM* | -2% | -20% | -11%
O=c1oc2ccccc2cc1-c1cn2ccccc2n1 | -5 | 2.2µM* | 1µM* | 18% | -2%[57.1 µM] | -2%[57.1 µM]
CCOC(=O)c1c(-c2cccc([N+](=O)[O-])c2)csc1NC(=O)C1CCCCC1 | -4 | 10µM* | ? | -3% | 14%[57.1 µM] | 11%[57.1 µM]
COc1ccc(Cc2[nH]n3c(=O)cc(C(C)C)nc3c2-c2ccccc2)cc1 | 6 | 10µM* | 3.5µM* | 3% | -3%[57.1 µM] | -6%[57.1 µM]
Cc1ccccc1-c1ccc2ncnc(N(C)Cc3ccco3)c2c1 | 1 | -4% | -4% | · | · | ·
O=C(CSc1nnc(-c2ccc(Cl)cc2)n1Cc1ccco1)c1cccs1 | -1 | -27% | ? | -2% | 35µM* | -6%
CCOC(=O)c1[nH]c(C)c(/C(O)=C2\C(=O)C(=O)N(CCCN(CC)CC)C2c2cccnc2)c1C (stereo unspecified) | · | · | · | · | 0% | 1%
O=C(/C=C/c1ccco1)NC(=S)Nc1cccc(-c2nc3ccccc3s2)c1 | · | · | · | · | -49% | -12%
CCOC(=O)N1CCN(C(=O)CSc2cc(C)nc3c(-c4ccccc4OC)c(C)nn23)CC1 | 0 | 13µM* | 20µM* | 3% | -4% | -9%
COc1ccccc1Nc1nc(N)nc(CSC(=S)N2CCN(c3ccccc3)CC2)n1 | -3 | 6% | -45% | 0% | 33% | -2%
CCOC(=O)C1CCN(Cc2c(O)c3ccccc3oc2=O)CC1 | 14 | -12% | ? | 1% | -27% | -9%
COc1ccc2cc(C(N)=O)/c(=N\NC(=O)c3ccccc3)oc2c1 | 1 | ? | 13µM* | -2% | 6% | 54%
